Bioassay records deposited in PubChem BioAssay by National Center for Advancing Translational Sciences (NCATS).
KB-3-1 tox = qHTS assay for MDR1-selective chemotherapeutics: Primary screen using the parental adenocarcinoma cell KB-3-1; KB-3-1 viability, CellTiter-Glo ATP luminescence, 72 h; Potency, µM (highest dose often 46.1 µM), hits mostly cytotoxic; actives 1.4% (n = 400,000); also: % is scaled to controls: 0 for no effect and ±100 for the full control effect; nearly all actives have a fitted effect of over 60% in size
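Here the drug-naive KB-3-1 line serves as comparator for MDR sub-line selectivity; cells received compound titrations, 72 h at 37 °C, then CellTiter-Glo readout.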
SW480 rerep = A quantitative high throughput screen for small molecules that induce DNA re-replication in SW480 colon adenocarcinoma cells; SW480 DNA re-replication, Hoechst DNA content imaging, 48 h; Potency, µM (series often up to 46.1 µM), for the others: at the highest dose re-replication activation, actives largely listed as activators; actives 1.8% (n = 340,000); also: % of control where 0% means no effect; nearly all actives have a fitted effect of over 55% in size
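DNA re-replication was detected as more nuclei of elevated Hoechst intensity after 48 hr exposure to compound (23 nL pinned per well of 250 cells).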
KB-V1 cytotox = qHTS assay for MDR1-selective chemotherapeutics: Primary screen using the drug-selected MDR subline cells KB-V1. KB-V1 MDR cells viability, CellTiter-Glo, 72 h. Potency, µM (titrated, usually from 46.1 µM), most hits filed as cytotoxic. actives 3.4% (n = 400,000). AID 1347076, 2019; also: % is scaled to controls: 0 for no effect and ±100 for the full control effect; nearly all actives have a fitted effect of over 60% in size
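Compound-treated KB-V1 multidrug-resistant cells, 72 h, 37 degrees C; viability by CellTiter-Glo. Fitted qHTS curves give the values.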
MCF10A rerep = A quantitative high throughput screen for small molecules that induce DNA re-replication in MCF 10a normal breast cells. MCF 10A DNA re-replication, Hoechst nuclear intensity, 48 h. Potency, µM (series often up to 46.1 µM), for inactives: at the highest dose activity, positive = re-replication, most hits filed as activators. actives 2.9% (n = 350,000). AID 624296, 2012; also: % of control where 0% means no effect; nearly all actives have a fitted effect of over 50% in size
ELG1 DNA repair = qHTS screen for small molecules that inhibit ELG1-dependent DNA repair in human embryonic kidney (HEK293T) cells expressing luciferase-tagged ELG1. AID 504467, 2011. HEK293T ELG1-luciferase reporter, luminescence, 16 h; DNA damage induced by 5-fluorouridine. actives 2.3% (n = 330,000). Potency, µM (highest dose often 46.1 µM), without a hit: at the top dose activity change, negative = inhibition, hits mostly inhibitors; also: % is scaled to controls: 0 for no effect and ±100 for the full control effect; nearly all actives have a fitted effect of over 55% in size
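Quantitative HTS, concentration-response format. 2,000 cells/well co-treated with 5-fluorouridine and compound, 16 hr in 5% CO2 at 37 °C; ONE-Glo luminescence read after 30 min.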
Numbers without * were called inactive; ! = repeats disagree; [ ] = dose if it differs, or a comment. Hits are enriched below; roughly 8.1% of the tested compounds scored in any of these assays. Calls follow the shape of the dose curve; as a rule, active = well fitted curve in the direction sought with a large enough effect; inconclusive = small, poorly fitted or top-dose-only effect, or another doubt; inactive = no such curve, though single readings can be large; an effect the other way counts as inactive or inconclusive. Potency is read from the fitted curve at half-maximal effect.

[Hg+][c]1ccccc1 was read as KB-3-1 tox inconclusive, SW480 rerep 10.6µM*, KB-V1 cytotox inconclusive and MCF10A rerep 51.1%.
Screening CC(C)CNC(=O)c1c(N)n(Cc2ccco2)c2nc3ccccc3nc12 returned KB-3-1 tox inconclusive, SW480 rerep 20.6µM*, KB-V1 cytotox 16.4µM*, MCF10A rerep 6.51µM* and ELG1 DNA repair 25.9µM*.
COc1ccc(OC(=O)N2C/C(=C/c3ccccc3)C(=O)/C(=C\c3ccccc3)C2)cc1 was read as KB-3-1 tox inconclusive, SW480 rerep 3.66µM*, KB-V1 cytotox inconclusive and MCF10A rerep 7.31µM*.
`CSc1nnc([C@@H](N)Cc2c[nH]c3ccccc23)o1` gave KB-3-1 tox inactive, SW480 rerep -2.1%, KB-V1 cytotox inactive, MCF10A rerep 0.6% and ELG1 DNA repair inconclusive.
Screening C[C@@H]1O[C@H](O[C@@H]2C=C3CC[C@H]4[C@@H](CC[C@]5(C)[C@@H](c6ccc(=O)oc6)CC[C@]45O)[C@@]3(C)CC2)[C@@H](O)[C@H](O)[C@@H]1O returned SW480 rerep inconclusive and MCF10A rerep -3.1%[20.6 µM].
For OCCNc1c2c(nc3ccccc13)CCCC2 the results were KB-3-1 tox inactive, SW480 rerep -2.8%, KB-V1 cytotox inactive, MCF10A rerep -6.1% and ELG1 DNA repair -18.7%.
Screening CCCCCCCn1c(=O)c(C(=O)Nc2cnccn2)c(O)c2ccccc21 returned KB-3-1 tox 3.26µM*, SW480 rerep inconclusive, KB-V1 cytotox 2.59µM*, MCF10A rerep 3.66µM* and ELG1 DNA repair inconclusive.
For CCOC(=O)C1C(=O)N(C)C2(C)CC1c1cc(OC)ccc1O2 (stereo not given) the results were KB-3-1 tox inactive, SW480 rerep 5.9%, KB-V1 cytotox inactive, MCF10A rerep 4.0% and ELG1 DNA repair -6.4%.
`CC12CC[C@H]3[C@@H](CCC4(O)C[C@H](O)CCC34/C=N/NC(=O)Cc3ccccc3)C1(O)CCC2C1=CC(=O)OC1` (stereo not given in full) gave KB-3-1 tox inactive, SW480 rerep -7.5%, KB-V1 cytotox inactive, MCF10A rerep 16.5% and ELG1 DNA repair -5.7%.
`COCCCn1c(N)c(C(=O)OCCOC)c2nc3ccccc3nc21` gave KB-3-1 tox inactive, SW480 rerep inconclusive, KB-V1 cytotox inactive, MCF10A rerep -6.6% and ELG1 DNA repair inconclusive.
`Nc1ccc2c3c(cccc13)-c1ccccc1-2` gave KB-3-1 tox inactive, SW480 rerep 9.2µM*, KB-V1 cytotox inactive and MCF10A rerep 2.91µM*.
For N#Cc1cn(C2OC(CO)C(O)C2O)c2ncnc(N)c12 (stereo not given) the results were KB-3-1 tox 0.0073µM*, SW480 rerep 12.0%, KB-V1 cytotox inconclusive and MCF10A rerep 18.7%.
CC1(C)OC(c2ccccc2)=C/C(=C/C=C2C(=O)NC(=O)NC2=O)O1 was read as KB-3-1 tox inconclusive, SW480 rerep 18.4µM*, KB-V1 cytotox inactive, MCF10A rerep 18.4µM* and ELG1 DNA repair inconclusive.
For COc1ccc(NC(=O)c2ccc(COCC(F)(F)C(F)F)cc2)cc1 the results were KB-3-1 tox inactive, SW480 rerep -3.8%, KB-V1 cytotox inconclusive, MCF10A rerep 1.5% and ELG1 DNA repair inconclusive.
Screening C[n+]1c2ccccc2nc2ccc(NCCO)cc21 returned KB-3-1 tox inconclusive, SW480 rerep inconclusive, KB-V1 cytotox inconclusive, MCF10A rerep -1.8% and ELG1 DNA repair 8.2µM*.
CCON=O was read as SW480 rerep 0.944µM* and MCF10A rerep -0.5%.
CS(=O)(=O)CCN1CC2CCCC(C2)C1 was read as KB-3-1 tox inactive, SW480 rerep -1.9%, KB-V1 cytotox inconclusive and MCF10A rerep 1.2%.
Screening Cc1nn(Cc2ccccc2)c(C)c1C(=O)OCC(=O)Nc1ccccc1SCC#N returned KB-3-1 tox inactive, SW480 rerep -3.7%, KB-V1 cytotox 7.31µM*, MCF10A rerep -0.6% and ELG1 DNA repair inconclusive.
`Cc1nc2ccccc2c(=O)n1-c1ccccc1[N+](=O)[O-]` gave KB-3-1 tox inactive, SW480 rerep -4.3%, KB-V1 cytotox inactive, MCF10A rerep -2.7% and ELG1 DNA repair -1.6%.
For CCC(C)(C)n1nnnc1C(c1cccs1)N1CC=C(c2ccc(F)cc2)CC1 (stereo not given) the results were KB-3-1 tox inactive, SW480 rerep 10.6%, KB-V1 cytotox inactive, MCF10A rerep inconclusive and ELG1 DNA repair inconclusive.
`COc1ccc(OC)c(NP(=O)(Oc2ccccc2)Oc2ccccc2)c1` gave KB-3-1 tox inactive, SW480 rerep -17.6%, KB-V1 cytotox inactive, MCF10A rerep 0.3% and ELG1 DNA repair -24.0%.
`COc1ccc(NC2Oc3cc4c(cc3C(c3cc(OC)c(OC)c(OC)c3)C2C)OCO4)cc1` (stereo not given) gave KB-3-1 tox 1.64µM*, SW480 rerep 1.03µM*, KB-V1 cytotox 5.8µM* and MCF10A rerep 0.581µM*.
`O=C(O)C1C2c3ccccc3C(=O)C1(C(=O)O)c1ccccc12` (stereo not given) gave KB-3-1 tox inactive, SW480 rerep -1.8%, KB-V1 cytotox inactive and MCF10A rerep -0.9%.
O=C(NN=Cc1ccc(N(CCCl)CCCl)cc1)c1cccnc1 was read as KB-3-1 tox inactive, SW480 rerep inconclusive, KB-V1 cytotox inactive and MCF10A rerep 20.1%.
`O=C(NCc1cccnc1)Nc1ccccc1Cl` gave KB-3-1 tox inactive, SW480 rerep -9.5%, KB-V1 cytotox inconclusive, MCF10A rerep 15.0% and ELG1 DNA repair 13.4%.
`CCCCCn1c(=O)c(C(=O)Nc2cnccn2)c(O)c2ccccc21` gave KB-3-1 tox inconclusive, SW480 rerep 24.6%, KB-V1 cytotox 16.4µM*, MCF10A rerep 16.4µM* and ELG1 DNA repair inconclusive.
CC(C)CCn1c(N)c(C(=O)NCc2cccs2)c2nc3ccccc3nc21 was read as KB-3-1 tox inactive, SW480 rerep 5.8µM*, KB-V1 cytotox inactive, MCF10A rerep 1.46µM* and ELG1 DNA repair 6.51µM*.
